Common to all, as to assay: DAPPL (digital affinity profiling via proximity ligation, sequencing); 10 mM Tris-HCl pH 7.5, 50 mM NaCl, 1 mM DTT, 4% glycerol, room temperature, 30 min; GST-TFs on glutathione beads, 16-mer random dsDNA library, 0.1% formaldehyde crosslink after washing; high values mean tight binding
The target in one assay is T1, FLI1 (Homo sapiens, UniProt Q01543 1-452).
T1 sequence: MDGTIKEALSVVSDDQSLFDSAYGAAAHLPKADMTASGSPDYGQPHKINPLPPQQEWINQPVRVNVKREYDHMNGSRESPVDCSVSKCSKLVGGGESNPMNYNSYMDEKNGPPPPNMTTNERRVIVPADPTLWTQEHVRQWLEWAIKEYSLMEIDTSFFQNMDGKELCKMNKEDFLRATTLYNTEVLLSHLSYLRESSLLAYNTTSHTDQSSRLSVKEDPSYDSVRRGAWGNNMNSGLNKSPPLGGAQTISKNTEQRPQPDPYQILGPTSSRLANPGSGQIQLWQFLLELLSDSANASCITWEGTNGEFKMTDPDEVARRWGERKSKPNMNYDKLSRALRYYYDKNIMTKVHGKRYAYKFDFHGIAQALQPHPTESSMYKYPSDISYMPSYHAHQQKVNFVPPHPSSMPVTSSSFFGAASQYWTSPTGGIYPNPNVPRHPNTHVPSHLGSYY
The following applies: protein: recombinant; tags: N-terminal GST; dsDNA, one strand shown. In short, it runs like this: (§1)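 The binding signal reported is, for every hexamer, its read frequency for a factor over its read frequency for the tag-only sample. Reads came from pools of yeast-expressed, GST-fused human transcription factors on glutathione beads, barcoded with DNA and mixed with that sample, which were incubated with 200 nmole of a random double-stranded 16-mer DNA library in Tris/NaCl/DTT/glycerol buffer at room temperature for 30 min. After washing, the pools were crosslinked with 0.1% formaldehyde, proximity-ligated with BsaI/T4 ligase for 1 h at 37 °C, PCR-amplified and sequenced on an Illumina NextSeq500.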

The next assay has as its target T2, ELK1 (Homo sapiens, UniProt P19419 1-428).
T2 sequence: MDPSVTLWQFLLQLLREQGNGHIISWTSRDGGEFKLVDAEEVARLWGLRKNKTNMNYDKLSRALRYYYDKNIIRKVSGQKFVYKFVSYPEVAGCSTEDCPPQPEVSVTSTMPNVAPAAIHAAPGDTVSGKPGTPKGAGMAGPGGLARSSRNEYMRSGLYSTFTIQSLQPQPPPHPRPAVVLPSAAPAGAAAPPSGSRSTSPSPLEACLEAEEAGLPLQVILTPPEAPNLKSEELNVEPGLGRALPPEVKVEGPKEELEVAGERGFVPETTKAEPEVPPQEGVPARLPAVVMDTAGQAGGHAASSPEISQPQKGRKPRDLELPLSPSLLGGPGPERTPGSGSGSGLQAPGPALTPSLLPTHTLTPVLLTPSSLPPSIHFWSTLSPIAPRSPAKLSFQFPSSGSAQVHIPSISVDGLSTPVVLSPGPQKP
Conditions: protein: recombinant; tags: N-terminal GST; dsDNA, one strand shown. In short, it runs like this: as §1

The target in a further assay is T3, GABPA (Homo sapiens, UniProt Q06546 1-454).
T3 sequence: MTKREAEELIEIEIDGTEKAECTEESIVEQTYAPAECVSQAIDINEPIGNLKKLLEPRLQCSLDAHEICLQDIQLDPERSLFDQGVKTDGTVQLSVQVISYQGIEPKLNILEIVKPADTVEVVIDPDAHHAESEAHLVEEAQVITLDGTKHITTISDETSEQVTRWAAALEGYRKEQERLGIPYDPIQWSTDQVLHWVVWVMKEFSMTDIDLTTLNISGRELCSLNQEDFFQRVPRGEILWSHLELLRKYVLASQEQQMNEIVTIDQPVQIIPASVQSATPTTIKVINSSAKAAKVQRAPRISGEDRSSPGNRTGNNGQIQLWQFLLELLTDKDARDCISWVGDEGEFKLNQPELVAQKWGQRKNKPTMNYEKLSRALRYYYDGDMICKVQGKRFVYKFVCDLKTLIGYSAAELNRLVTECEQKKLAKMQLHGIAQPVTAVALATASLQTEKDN
The following applies: protein: recombinant; tags: N-terminal GST; dsDNA, one strand shown. In short, it runs like this:
as §1

In a further assay the target is T4, ERG (Homo sapiens, UniProt P11308 1-479).
T4 sequence: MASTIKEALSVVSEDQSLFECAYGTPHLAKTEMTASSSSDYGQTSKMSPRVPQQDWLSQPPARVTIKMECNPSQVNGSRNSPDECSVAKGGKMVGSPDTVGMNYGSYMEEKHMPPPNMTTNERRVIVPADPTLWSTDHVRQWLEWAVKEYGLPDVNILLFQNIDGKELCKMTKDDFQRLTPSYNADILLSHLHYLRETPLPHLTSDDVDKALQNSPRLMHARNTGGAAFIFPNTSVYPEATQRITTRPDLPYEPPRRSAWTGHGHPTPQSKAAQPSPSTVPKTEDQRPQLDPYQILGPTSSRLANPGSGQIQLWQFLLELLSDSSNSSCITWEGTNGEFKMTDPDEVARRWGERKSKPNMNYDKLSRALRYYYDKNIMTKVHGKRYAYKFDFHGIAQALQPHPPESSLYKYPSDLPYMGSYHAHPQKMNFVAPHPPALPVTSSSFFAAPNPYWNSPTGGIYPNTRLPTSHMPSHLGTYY
The following applies: protein: recombinant; tags: N-terminal GST; dsDNA, one strand shown. In short, it runs like this:
as §1

The target in a further assay is ELF1 (Homo sapiens, UniProt P32519 1-619). The following applies: protein: recombinant; tags: N-terminal GST; dsDNA, one strand shown. In short, it runs like this:
as §1

A further assay deals with T5, EHF (Homo sapiens, UniProt Q9NZC4 1-300).
T5 sequence: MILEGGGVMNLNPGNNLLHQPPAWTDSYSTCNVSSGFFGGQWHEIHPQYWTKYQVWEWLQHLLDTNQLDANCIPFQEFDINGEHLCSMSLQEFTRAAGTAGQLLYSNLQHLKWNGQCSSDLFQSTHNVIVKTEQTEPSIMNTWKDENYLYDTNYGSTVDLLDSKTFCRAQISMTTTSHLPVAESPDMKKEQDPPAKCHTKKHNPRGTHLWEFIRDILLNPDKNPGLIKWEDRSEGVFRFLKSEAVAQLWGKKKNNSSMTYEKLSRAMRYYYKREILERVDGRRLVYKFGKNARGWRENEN
The following applies: protein: recombinant; tags: N-terminal GST; dsDNA, one strand shown. In short, it runs like this:
as §1

The next assay addresses SPI1 (Homo sapiens, UniProt P17947 1-270). Conditions: protein: recombinant; tags: N-terminal GST; dsDNA, one strand shown. In short, it runs like this:
as §1

Another assay addresses SPIB (Homo sapiens, UniProt Q01892 1-262). The following applies: protein: recombinant; tags: N-terminal GST; dsDNA, one strand shown. In short, it runs like this:
as §1

The target of another assay is T6, ELK3 (Homo sapiens, UniProt P41970 1-407).
T6 sequence: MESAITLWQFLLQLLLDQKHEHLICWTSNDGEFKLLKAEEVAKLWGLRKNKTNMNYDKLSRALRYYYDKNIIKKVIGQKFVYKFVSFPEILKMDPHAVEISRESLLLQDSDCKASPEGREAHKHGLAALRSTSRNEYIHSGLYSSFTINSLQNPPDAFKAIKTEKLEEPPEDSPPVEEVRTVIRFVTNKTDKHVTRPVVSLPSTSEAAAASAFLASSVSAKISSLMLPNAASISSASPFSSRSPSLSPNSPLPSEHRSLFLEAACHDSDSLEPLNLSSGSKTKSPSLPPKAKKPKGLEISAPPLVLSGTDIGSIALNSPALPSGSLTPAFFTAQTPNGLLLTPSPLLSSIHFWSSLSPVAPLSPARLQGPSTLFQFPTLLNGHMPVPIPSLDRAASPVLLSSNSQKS
Conditions: protein: recombinant; tags: N-terminal GST; dsDNA, one strand shown. In short, it runs like this:
as §1

In a further assay the target is T7, FEV (Homo sapiens, UniProt Q99581 1-238).
T7 sequence: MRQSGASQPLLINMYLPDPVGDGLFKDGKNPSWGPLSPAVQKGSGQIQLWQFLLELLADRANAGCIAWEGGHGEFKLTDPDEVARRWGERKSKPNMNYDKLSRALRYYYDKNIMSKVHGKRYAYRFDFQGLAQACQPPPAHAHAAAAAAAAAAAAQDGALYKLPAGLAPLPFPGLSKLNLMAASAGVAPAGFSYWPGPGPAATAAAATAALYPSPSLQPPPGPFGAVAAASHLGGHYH
Conditions: protein: recombinant; tags: N-terminal GST; dsDNA, one strand shown. In short, it runs like this: as §1

A further assay has as its target ETV5 (Homo sapiens, UniProt P41161 1-510). Conditions: protein: recombinant; tags: N-terminal GST; dsDNA, one strand shown. In short, it runs like this:
as §1

The next assay concerns the target HSF1 (Homo sapiens, UniProt Q00613 1-529). Conditions: protein: recombinant; tags: N-terminal GST; chain copies: 3; dsDNA, one strand shown. In short, it runs like this:
as §1

In the next assay the target is T8, SPIC (Homo sapiens, UniProt Q8N5J4 1-248).
T8 sequence: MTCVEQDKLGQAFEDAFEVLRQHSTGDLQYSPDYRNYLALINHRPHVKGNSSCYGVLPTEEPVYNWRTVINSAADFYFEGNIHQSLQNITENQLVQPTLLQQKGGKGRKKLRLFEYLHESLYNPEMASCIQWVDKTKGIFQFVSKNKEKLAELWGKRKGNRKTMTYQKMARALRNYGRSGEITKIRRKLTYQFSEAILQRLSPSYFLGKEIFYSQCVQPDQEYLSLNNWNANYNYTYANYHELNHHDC
Conditions: protein: recombinant; tags: N-terminal GST; dsDNA, one strand shown. In short, it runs like this: as §1

Another assay has as its target ELF4 (Homo sapiens, UniProt Q99607 1-663). Conditions: protein: recombinant; tags: N-terminal GST; dsDNA, one strand shown. In short, it runs like this: as §1
The next assay has as its target T9, ELK4 (Homo sapiens, UniProt P28324-2 1-405).
T9 sequence: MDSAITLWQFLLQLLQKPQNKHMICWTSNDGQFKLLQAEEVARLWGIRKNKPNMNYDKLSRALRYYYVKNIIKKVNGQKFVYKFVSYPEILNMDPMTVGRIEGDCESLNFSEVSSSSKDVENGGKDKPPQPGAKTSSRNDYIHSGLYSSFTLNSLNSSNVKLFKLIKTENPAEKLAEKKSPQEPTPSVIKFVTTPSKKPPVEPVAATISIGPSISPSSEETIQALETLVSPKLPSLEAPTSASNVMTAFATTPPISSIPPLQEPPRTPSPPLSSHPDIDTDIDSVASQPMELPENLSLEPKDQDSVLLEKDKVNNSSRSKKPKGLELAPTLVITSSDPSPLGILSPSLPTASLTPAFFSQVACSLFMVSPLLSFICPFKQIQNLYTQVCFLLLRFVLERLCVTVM
Conditions: protein: recombinant; tags: N-terminal GST; dsDNA, one strand shown. In short, it runs like this:
as §1

The target of another assay is T10, ELF3 (Homo sapiens, UniProt P78545 1-371).
T10 sequence: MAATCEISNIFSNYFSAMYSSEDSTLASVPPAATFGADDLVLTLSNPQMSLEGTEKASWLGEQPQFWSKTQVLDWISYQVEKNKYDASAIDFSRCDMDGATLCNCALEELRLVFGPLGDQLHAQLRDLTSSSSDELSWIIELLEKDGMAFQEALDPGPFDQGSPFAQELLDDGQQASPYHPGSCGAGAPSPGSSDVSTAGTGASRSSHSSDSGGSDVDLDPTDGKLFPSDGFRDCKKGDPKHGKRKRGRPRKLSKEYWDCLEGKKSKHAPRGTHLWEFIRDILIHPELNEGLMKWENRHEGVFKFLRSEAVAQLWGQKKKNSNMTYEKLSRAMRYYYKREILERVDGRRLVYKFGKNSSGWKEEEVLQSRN
The following applies: protein: recombinant; tags: N-terminal GST; dsDNA, one strand shown. In short, it runs like this: as §1

Another assay addresses CRX (Homo sapiens, UniProt O43186 1-299). The following applies: protein: recombinant; tags: N-terminal GST; dsDNA, one strand shown. In short, it runs like this:
as §1

Another assay deals with ETV1 (Homo sapiens, UniProt P50549 1-477). Conditions: protein: recombinant; tags: N-terminal GST; dsDNA, one strand shown. In short, it runs like this: as §1
ETV1, sequence (P50549 whole entry): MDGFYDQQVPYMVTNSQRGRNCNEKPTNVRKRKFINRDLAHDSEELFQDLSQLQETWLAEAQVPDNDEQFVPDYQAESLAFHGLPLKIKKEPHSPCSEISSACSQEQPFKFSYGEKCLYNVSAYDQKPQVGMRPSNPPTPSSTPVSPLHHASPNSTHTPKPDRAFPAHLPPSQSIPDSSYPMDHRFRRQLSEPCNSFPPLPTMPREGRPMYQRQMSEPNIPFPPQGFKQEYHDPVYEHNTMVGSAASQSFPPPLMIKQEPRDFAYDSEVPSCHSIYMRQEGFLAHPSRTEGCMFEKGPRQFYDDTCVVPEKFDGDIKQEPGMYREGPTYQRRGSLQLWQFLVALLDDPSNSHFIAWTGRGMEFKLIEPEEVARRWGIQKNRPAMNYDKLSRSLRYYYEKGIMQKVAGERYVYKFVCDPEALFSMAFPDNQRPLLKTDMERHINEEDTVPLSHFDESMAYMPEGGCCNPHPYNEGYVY

ELF4, sequence (Q99607 whole entry): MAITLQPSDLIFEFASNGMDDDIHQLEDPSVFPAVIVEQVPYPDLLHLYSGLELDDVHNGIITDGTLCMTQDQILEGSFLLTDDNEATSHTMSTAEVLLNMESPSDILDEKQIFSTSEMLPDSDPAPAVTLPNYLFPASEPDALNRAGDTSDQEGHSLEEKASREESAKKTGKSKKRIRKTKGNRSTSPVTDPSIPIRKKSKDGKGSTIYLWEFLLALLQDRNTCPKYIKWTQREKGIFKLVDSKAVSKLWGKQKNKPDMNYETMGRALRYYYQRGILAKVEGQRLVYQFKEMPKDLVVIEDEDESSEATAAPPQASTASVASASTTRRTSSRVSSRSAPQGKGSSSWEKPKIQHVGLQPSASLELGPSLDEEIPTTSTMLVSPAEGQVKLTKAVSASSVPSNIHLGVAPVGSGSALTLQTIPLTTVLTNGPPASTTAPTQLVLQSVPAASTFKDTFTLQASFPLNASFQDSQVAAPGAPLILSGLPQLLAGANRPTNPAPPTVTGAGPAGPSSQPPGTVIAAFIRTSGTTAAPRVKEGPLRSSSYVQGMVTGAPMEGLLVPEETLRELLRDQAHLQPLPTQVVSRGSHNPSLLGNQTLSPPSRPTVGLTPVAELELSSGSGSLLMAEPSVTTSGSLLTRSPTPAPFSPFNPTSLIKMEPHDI
CRX, sequence (O43186 whole entry): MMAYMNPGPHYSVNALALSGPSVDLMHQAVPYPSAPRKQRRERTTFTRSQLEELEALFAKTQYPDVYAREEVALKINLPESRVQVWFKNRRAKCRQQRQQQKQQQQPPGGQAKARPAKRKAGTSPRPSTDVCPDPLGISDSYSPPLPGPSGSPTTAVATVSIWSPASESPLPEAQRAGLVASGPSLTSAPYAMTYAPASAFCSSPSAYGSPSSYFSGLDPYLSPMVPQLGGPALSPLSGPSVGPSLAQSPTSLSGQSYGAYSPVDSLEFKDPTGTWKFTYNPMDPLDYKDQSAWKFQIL
ETV5, sequence (P41161 whole entry): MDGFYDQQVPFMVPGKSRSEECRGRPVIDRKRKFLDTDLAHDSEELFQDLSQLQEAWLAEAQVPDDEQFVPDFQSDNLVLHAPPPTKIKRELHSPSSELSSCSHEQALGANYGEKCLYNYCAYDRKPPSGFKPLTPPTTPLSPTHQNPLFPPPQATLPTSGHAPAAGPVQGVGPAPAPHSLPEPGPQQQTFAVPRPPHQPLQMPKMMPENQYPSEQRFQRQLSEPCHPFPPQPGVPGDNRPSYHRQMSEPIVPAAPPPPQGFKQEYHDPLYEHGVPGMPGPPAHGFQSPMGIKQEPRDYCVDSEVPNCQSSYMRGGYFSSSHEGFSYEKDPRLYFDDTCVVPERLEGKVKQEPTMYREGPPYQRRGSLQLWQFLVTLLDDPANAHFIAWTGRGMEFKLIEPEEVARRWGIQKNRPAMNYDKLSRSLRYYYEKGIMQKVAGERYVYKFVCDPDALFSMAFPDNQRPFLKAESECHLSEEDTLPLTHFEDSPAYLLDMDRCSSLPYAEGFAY
HSF1, sequence (Q00613 whole entry): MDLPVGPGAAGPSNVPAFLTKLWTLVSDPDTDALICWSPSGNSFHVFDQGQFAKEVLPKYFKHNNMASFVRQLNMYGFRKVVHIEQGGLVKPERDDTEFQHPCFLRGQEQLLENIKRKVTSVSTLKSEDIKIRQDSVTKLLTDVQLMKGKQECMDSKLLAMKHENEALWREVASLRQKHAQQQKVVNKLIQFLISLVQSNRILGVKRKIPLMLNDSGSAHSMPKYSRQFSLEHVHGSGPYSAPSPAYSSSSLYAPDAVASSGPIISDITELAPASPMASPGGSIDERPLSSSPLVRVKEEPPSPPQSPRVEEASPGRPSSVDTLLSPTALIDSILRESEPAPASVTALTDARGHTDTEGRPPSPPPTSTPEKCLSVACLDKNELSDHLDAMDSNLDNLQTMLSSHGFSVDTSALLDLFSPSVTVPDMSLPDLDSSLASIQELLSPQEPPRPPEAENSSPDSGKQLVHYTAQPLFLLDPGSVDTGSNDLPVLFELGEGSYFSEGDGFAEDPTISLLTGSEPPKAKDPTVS
ELF1, sequence (P32519 whole entry): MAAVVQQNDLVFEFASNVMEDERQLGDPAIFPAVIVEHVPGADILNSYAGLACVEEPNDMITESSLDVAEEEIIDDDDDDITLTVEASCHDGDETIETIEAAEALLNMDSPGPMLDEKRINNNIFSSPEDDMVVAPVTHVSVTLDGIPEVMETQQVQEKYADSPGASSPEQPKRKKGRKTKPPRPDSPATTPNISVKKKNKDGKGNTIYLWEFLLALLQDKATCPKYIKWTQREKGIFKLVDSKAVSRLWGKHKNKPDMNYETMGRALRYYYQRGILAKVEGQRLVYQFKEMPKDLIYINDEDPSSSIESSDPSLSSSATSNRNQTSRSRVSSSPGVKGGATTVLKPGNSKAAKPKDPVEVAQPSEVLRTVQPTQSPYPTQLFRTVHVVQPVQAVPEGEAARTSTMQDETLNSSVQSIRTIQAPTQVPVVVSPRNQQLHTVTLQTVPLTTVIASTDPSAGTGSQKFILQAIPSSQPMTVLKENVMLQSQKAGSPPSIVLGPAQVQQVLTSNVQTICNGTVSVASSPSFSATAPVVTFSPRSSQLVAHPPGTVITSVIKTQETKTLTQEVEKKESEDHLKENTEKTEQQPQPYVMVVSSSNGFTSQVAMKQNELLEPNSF
SPIB, sequence (Q01892 whole entry): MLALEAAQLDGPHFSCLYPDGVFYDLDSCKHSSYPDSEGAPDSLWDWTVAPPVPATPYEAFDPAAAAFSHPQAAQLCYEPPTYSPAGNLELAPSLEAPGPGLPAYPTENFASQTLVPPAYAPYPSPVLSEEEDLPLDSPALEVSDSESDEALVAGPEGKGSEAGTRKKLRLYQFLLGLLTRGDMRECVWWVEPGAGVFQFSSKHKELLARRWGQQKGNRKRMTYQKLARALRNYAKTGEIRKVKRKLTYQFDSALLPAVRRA

For the sequence TCCCAA, the binding signal with FLI1 is 1.14 fold enrichment (6-mer frequency, TF over GST control); with ELK1 it was 1.2 fold enrichment (6-mer frequency, TF over GST control); with GABPA it was 1.25 fold enrichment (6-mer frequency, TF over GST control); in the assay with ERG, 1.28 fold enrichment (6-mer frequency, TF over GST control); with ELF1 it was 1.3 fold enrichment (6-mer frequency, TF over GST control); with EHF, 1.31 fold enrichment (6-mer frequency, TF over GST control). In addition, the binding signal with SPI1 was 1.2 fold enrichment (6-mer frequency, TF over GST control); with SPIB, 1.15 fold enrichment (6-mer frequency, TF over GST control); with ELK3, 1.28 fold enrichment (6-mer frequency, TF over GST control); with FEV, 1.17 fold enrichment (6-mer frequency, TF over GST control); with ETV5, 1.2 fold enrichment (6-mer frequency, TF over GST control); with HSF1 it was 1.11 fold enrichment (6-mer frequency, TF over GST control). The binding signal was 1.17 fold enrichment (6-mer frequency, TF over GST control) with SPIC; 1.24 fold enrichment (6-mer frequency, TF over GST control) in the assay with ELF4; 1.09 fold enrichment (6-mer frequency, TF over GST control) with ELK4; 1.16 fold enrichment (6-mer frequency, TF over GST control) with ELF3; 1.23 fold enrichment (6-mer frequency, TF over GST control) in the assay with CRX; 1.2 fold enrichment (6-mer frequency, TF over GST control) in the assay with ETV1.

These data come from article PMC7862700, “An all-to-all approach to the identification of sequence-specific readers for epigenetic DNA modifications on cytosine”.
